# BAZ2B inh = inhibitors of human BAZ2B bromodomain; Q9UIF8; 360,000 tested, 4.4% active; AlphaScreen BAZ2B-H3K14Ac peptide displacement; Potency, µM (top dose mostly 114 µM), without a hit: top-dose activity change, negative = inhibition, hits mostly inhibitors; also: potency is read from the fitted curve at half-maximal effect; % is scaled to controls: 0 for no effect and ±100 for the full control effect; nearly all actives have a fitted effect of over 60% in size
#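 AlphaScreen displacement of biotin-H3(5-23)K14Ac peptide (50 nM final) from BAZ2B (50 nM final) in PBS pH 7.4, 0.01% Tween-20; complex preformed 30 min RT, then compounds (top 110 uM) 30 min RT, beads 20 min dark.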
# PLK1 PBD block = inhibitors of human PLK1 polo-box domain binding; Plk1 PBD binding of FITC phosphopeptide, fluorescence polarization; Potency, µM, inactives show max response, negative = inhibition, hits mostly inhibitors; 360,000 tested, 2.8% active; also: potency is read from the fitted curve at half-maximal effect; series mostly up to about 57 µM; % is scaled to controls: 0 for no effect and ±100 for the full control effect; nearly all actives have a fitted effect of over 65% in size
# KAT2A inh = inhibitors of human GCN5L2 histone acetyltransferase. Q92830. GCN5L2 HAT assay, ThioGlo1 CoA-SH fluorescence. Potency, µM (doses to about 58.9 µM), inactives show at the highest dose activity change, negative = inhibition, most hits filed as inhibitors. 390,000 tested, 0.21% active; also: potency is read from the fitted curve at half-maximal effect; % is scaled to controls: 0 for no effect and ±100 for the full control effect
#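 Titration-based screen in which CoA formation is detected via maleimide probe ThioGlo1 (50uM) turning fluorescent on thiol reaction; substrates H3(1-25) 75uM and acetyl-CoA 70uM, GCN5L2 20nM, 20 min incubation at room temperature.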
# PI5P4Ka inh = PI5P4K alpha (human) kinase inhibition; P48426; PI5P4Kalpha enzyme, ADP-Glo luminescence, 60 min; active compounds read low; max response, %; 330,000 tested, 1.2% active; AID 652105; active = max response of -50% or lower; inconclusive = between -30% and -50%; inactive = -30% or higher; also: value at the top dose of about 77 µM; % is scaled to controls: 0 for no effect and ±100 for the full control effect
#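 Enzyme plus substrate dispensed, test compounds pinned in, then ATP (5 microM final) added. After 60 min at RT, ADP-Glo reagent 1 for 45 min and reagent 2 for 30 min preceded luminescence imaging.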
# JMJD2A Tudor inh = JMJD2A Tudor domain (human) inhibition | AlphaScreen JMJD2A-Tudor / H3K4me3 peptide binding | O75164 | Potency, µM (doses to about 114 µM), inactives show at the top dose activity change, negative = inhibition, hits mostly inhibitors | 390,000 tested, 4.4% active | AID 504339; also: potency is read from the fitted curve at half-maximal effect; % is scaled to controls: 0 for no effect and ±100 for the full control effect; nearly all actives have a fitted effect of over 50% in size
# HP1b chromo inh = blocks HP1-beta chromodomain binding to methylated histone tails | AlphaScreen HP1-beta / biotin-H3K9me3 peptide binding | Potency, µM (titrated, usually from 114 µM), without a hit: at the top dose activity change, negative = inhibition, most hits filed as inhibitors | 390,000 tested, 0.56% active | AID 540317; also: potency is read from the fitted curve at half-maximal effect; nearly all actives have a fitted effect of over 70% in size
#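 AlphaScreen: HP1-beta (50 nM) preformed 30 min with biotin-H3(1-18)K9me3 peptide (50 nM) in PBS pH 7.4, 0.01% Tween-20. Compound added for 30 min at RT, then streptavidin donor/nickel chelate acceptor beads (10 ug/mL) for 30 min.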
# TbPYK confirm = confirmation of Trypanosoma brucei pyruvate kinase inhibitors; shares compounds with PLK1 PBD block; recombinant TbPYK, Kinase-Glo ATP luminescence; Potency, µM (doses to about 76.9 µM), for the others: top-dose activity change, negative = inhibition, actives largely listed as inhibitors; 890 tested, 67% active; also: potency is read from the fitted curve at half-maximal effect; % is scaled to controls: 0 for no effect and ±100 for the full control effect; nearly all actives have a fitted effect of over 70% in size
# TbPYK orthogonal = inhibits T. brucei pyruvate kinase in orthogonal ADP-Glo assay; shares compounds with PLK1 PBD block; recombinant TbPYK, ADP-Glo luminescence, 60 min; Potency, µM (doses to about 76.9 µM), for the others: at the top dose activity change, negative = inhibition, usual class: inhibitors; 890 tested, 62% active; AID 720584; also: potency is read from the fitted curve at half-maximal effect; % is scaled to controls: 0 for no effect and ±100 for the full control effect; nearly all actives have a fitted effect of over 75% in size
# Numbers without * were called inactive; ? = inconclusive; . = no result given; [ ] = another dose, or the depositor's remark. Sampled rows, rich in hits. Any-hit rate of the full collection: about 7%. Unless noted, calls follow the shape of the dose curve; as a rule, active = well fitted curve in the direction sought with a large enough effect; inconclusive = small, poorly fitted or top-dose-only effect, or another doubt; inactive = no such curve, though single readings can be large; an effect the other way counts as inactive or inconclusive.
SMILES,BAZ2B inh,PLK1 PBD block,KAT2A inh,PI5P4Ka inh,JMJD2A Tudor inh,HP1b chromo inh,TbPYK confirm,TbPYK orthogonal
CCN(CC)c1ccc(NC(=O)Cn2cc3c(n2)CCC(C)C3)c(C)c1 (centres undefined),?,0.3%,-1.2%,0.2,?,?,22.4µM*,?
O=C(CCCCCn1c(=O)c2sccc2n(Cc2ccc(Cl)cc2)c1=O)NCc1ccc2c(c1)OCO2,-35.9%,.,1.6%,.,-7.5%,51.6%,.,.
Cc1ccc(NC(=O)NC(=O)CN2CCN(c3ccc(O)cc3)CC2)c(C)c1,?,-7.9%,-8.6%,-24.1,44.7µM*,70.8µM*,11.2µM*,5.62µM*
COc1ccc(NC(=O)c2ccc(CN3CCc4ccccc4C3)cc2)cc1OC,-23.2%,5.7%,1.3%,-2.9,-1.3%,9.8%,.,.
Cc1nnc(SCc2ccccc2)n(N)c1=O,-2.1%,-1.4%,4.1%,2.1,-9.2%,18.1%,.,.
CCOC(=O)C(=C1Nc2ccccc2N1)n1c(-c2ccco2)nc2ccccc21,.,?,.,-66.2*,.,.,-71.9%,35.5µM*
CCOC(=O)C=C(C(=O)OCC)C(=O)OCC,-2.7%,10.6µM*,-1.2%,2.5,-6.5%,?,4.47µM*,7.94µM*
CC(=O)N1CCCc2cc(S(=O)(=O)N3CCCC(C(=O)N4CCN(c5ccccc5)CC4)C3)ccc21 (centres undefined),1.7%[57.1 µM],-1.7%,-2.9%,0.9,-6.5%,12.0%,.,.
Fc1ccc(Nc2nc(SCc3ccccc3F)nc3ccccc23)cc1,29.8%,.,0.7%,.,19.0%,98.4%,.,.
COc1ccc(C2CC(=O)c3cnc(NC(=O)c4ccco4)nc3C2)cc1 (centres undefined),-27.8%,-7.2%,-2.8%,-12.5,-25.0%,16.3%,.,.
Cc1ccc(C(=O)NCCCNC(=O)c2ccccc2F)cn1,0.5%,0.2%,4.9%,2.4,-14.0%,14.6%,.,.
COc1cc2c(cc1NC(=O)C(C)OC(=O)c1ccc(S(=O)(=O)Nc3ccccc3Cl)cc1)oc1ccccc12 (centres undefined),3.3%,-2.7%,-24.3%,-1.3,-15.9%,34.7%,.,.
COc1ccc(C2NC(=O)c3sc(=S)n(-c4ccccc4)c3N2)cc1 (centres undefined),-11.7%,?,-2.8%,-14.5,-13.2%,25.3%,7.08µM*,12.6µM*
COc1ccc(/C=C2/C(=O)ON=C2C)cc1Br,-16.8%,1.89µM*,-18.7%,-16.7,-28.8%,14.4%,?,?
Cc1cc(Cl)ccc1NC(=O)CN1C(=O)COc2ccc(S(=O)(=O)Nc3ccccc3)cc21,-3.0%,.,-4.6%,.,-6.9%,35.7%,.,.
COc1ccc(C(C)NC(=O)C2CCN(CCCc3ccccc3)CC2)cc1OC (centres undefined),.,-12.2%,.,0.1,.,.,.,.
Clc1cccc(Cc2c(-c3ccco3)nc3ccc(Cl)cn23)c1,.,11.9µM*,.,-65.1*,.,.,11.2µM*,12.6µM*
COc1cc(/C=C2\C(=O)ON=C2c2ccccc2)cc(OC)c1OC,?,7.52µM*,-0.2%,-25.0,-22.5%,20.8%,?,?
O=C(CCCn1c(=O)c2cccn2c2ccccc21)NCCc1ccc(Cl)cc1,?,.,-4.8%,.,?,-9.5%,.,.
COC(=O)c1ccc2nc(-c3ccco3)c(Cc3ccc(C)cc3)n2c1,.,-16.7%,.,-19.5,.,.,20µM*,25.1µM*
CCOc1ccc(NS(=O)(=O)c2cc(C(=O)N3CCC3)ccc2Cl)cc1,8.5%,-9.0%,2.7%,-2.1,-13.5%,25.4%,.,.
COC(=O)c1ccc2nc(-c3ccco3)c(Cc3cccc(F)c3)n2c1,.,?,.,?,.,.,11.2µM*,7.94µM*
CCC(=O)Nc1ccc(C(=O)COC(=O)Cc2ccsc2)cc1,-21.2%,-4.3%,-8.7%,-1.2,-11.1%,37.9%,.,.
COc1ccccc1CC(=O)Nc1ccon1,-3.4%,-20.7%,-4.1%,0.0,-8.3%,32.7%,.,.
CC(=O)Nc1ccc(-c2ccnc3c2CC(C(=O)Nc2cccc(N(C)C)c2)O3)cc1 (centres undefined),.,-15.8%,.,?,.,.,.,.

# Compound activity: PubChem, National Center for Advancing Translational Sciences (NCATS)
